From PubChem BioAssay
The list is not random: actives were taken first. Their share in the collection is about 21%.
Giardia FBPA inh: Giardia lamblia aldolase inhibition. A8B2U2. Potency, µM (top dose mostly 59.6 µM), inactives show top-dose activity, negative = inhibition, actives largely listed as inhibitors. 0.71% of 290,000 active. purified Giardia FBPA; note: potency is the fitted concentration of half-maximal effect; % is set by controls: 0 for no effect and ±100 for the full control effect; nearly all actives have a fitted effect of over 55% in size
Target sequence (A8B2U2 whole entry, looked up): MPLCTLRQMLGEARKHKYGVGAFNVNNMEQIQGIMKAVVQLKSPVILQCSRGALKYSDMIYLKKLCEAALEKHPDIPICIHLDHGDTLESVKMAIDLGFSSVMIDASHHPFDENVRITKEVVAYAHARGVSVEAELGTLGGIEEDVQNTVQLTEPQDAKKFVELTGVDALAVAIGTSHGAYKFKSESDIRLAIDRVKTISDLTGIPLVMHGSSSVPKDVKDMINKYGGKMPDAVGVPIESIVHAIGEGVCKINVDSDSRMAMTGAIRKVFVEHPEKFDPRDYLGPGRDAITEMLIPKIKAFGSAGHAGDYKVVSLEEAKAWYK
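40 nM FBPA preincubated 10 min at RT with compound (up to 57.5 uM final), then substrate plus GAPDH/TPI/NAD/arsenate coupling and diaphorase/resazurin added. Fluorescence read after 20 min at RT, 525/598 nm.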
NS1 function inh: influenza NS1 inhibition | Potency, µM (highest dose often 46.1 µM), without a hit: at the top dose activity, positive = more growth | 0.4% of 270,000 active; calls by dose curve; note: potency is the fitted concentration of half-maximal effect; actives are rising curves; nearly all actives have a fitted effect of over 50% in size
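Growth recovery, yeast-based: influenza A NS1 expressed in S. cerevisiae causes slow growth, and suppressors are detected by OD600. The parent strain without NS1 is used as positive control.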
Shiga toxin inh: blocks Shiga toxin action in Vero cells | Vero cells, Shiga toxin protein synthesis inhibition reporter | inhibition, % at 38.7 µM | 9.2% of 290,000 active; in the data active = inhibition mostly above about 28%, no sharp cut-off; inactive = mostly below about 43%; note: 0% is about no effect
Cycloheximide cs: affects cycloheximide protein synthesis inhibition readout, counter-screen | cell reporter, cycloheximide protein synthesis inhibition counterscreen | max response, % | 12% of 300,000 active; in the data active = max response mostly above about 13%, no sharp cut-off; inactive = mostly below about 14%; note: read at 38.3 µM for the half of the compounds with a filed dose; 0% is about no effect
Pf growth 48h: inhibits P. falciparum growth in the first generation, 48 h | P. falciparum luciferase growth in erythrocytes, 48 h | Potency, µM (titrated, usually from 28.7 µM), without a hit: at the top dose activity change, negative = inhibition, actives largely listed as inhibitors | 5.9% of 310,000 active; note: potency is the fitted concentration of half-maximal effect; % is set by controls: 0 for no effect and ±100 for the full control effect
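In quantitative HTS format, infected erythrocytes bearing luciferase-reporter parasites were treated for a single generation at 37 C. Luminescence after adding detection reagent served as the growth measure.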
Pf growth 96h: inhibits malaria parasite growth, 96 h. Potency, µM (series often up to 28.7 µM), without a hit: top-dose activity change, negative = inhibition, most hits filed as inhibitors. P. falciparum luciferase reporter growth, 96 h. 6.9% of 320,000 active; note: potency is the fitted concentration of half-maximal effect; % is set by controls: 0 for no effect and ±100 for the full control effect
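Parasite growth measured via integrated firefly luciferase reporter in P. falciparum. Infected erythrocytes at 2% hematocrit, 0.05% parasitemia final were treated 96 hours at 37 C under 5% CO2, and luminescence was read.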
* hit, by the source's call; i = inactive; u = inconclusive; x = not tested or not shown; [ ] = dose if it differs, or a comment. Unless noted, calls come from the whole dose curve; as a rule, active = well fitted curve in the direction sought with a large enough effect; inconclusive = small, poorly fitted or top-dose-only effect, or another doubt; inactive = no such curve, though single readings can be large; an effect the other way counts as inactive or inconclusive.

SMILES	Giardia FBPA inh	NS1 function inh	Shiga toxin inh	Cycloheximide cs	Pf growth 48h	Pf growth 96h
CC(C)c1nnc(NC(=O)CCC(=O)NCCc2ccccc2)s1	0.8%	0.3%	10.7	1.0	-10.9%	13.4%
CCCN1CCC(NC(=O)C2CCCCC2C(=O)O)CC1 (configuration not stated)	7.1%	25.3%	-8.0	-4.3	11.2%	u
Cc1nc(C(C)NC(=O)c2cc(COc3ccc(C)c(C)c3)on2)c(C)s1 (configuration not stated)	-11.8%	-46.7%	125.1*	41.5*	-2.5%	u
CCOC(=O)C1=C(O)/C(=C/c2ccc(-c3ccccc3C(=O)O)o2)SC1=Nc1ccc(C)cc1	x	-64.9%	-5.9	-2.0	u	0.928µM*
CN(C)c1ccc(/C=N/NC(=O)C(=O)/C=C2\NC3(CCCC3)Cc3ccccc32)cc1	-1.3%	u	10.8	6.9	u	2.62µM*
COc1cccc2c(=O)n(CC(=O)Nc3ccc(F)cc3)ccc12	1.1%	10.7%	-5.6	5.2	32.9%	74.2%
c1ccc(OCCOc2cccc3cccnc23)cc1	-2.7%	-2.7%	68.3*	33.2*	50.1%	10.4µM*
COC(=O)c1[nH]c2cc(OC)ccc2c1NC(=O)CCN1CCN(c2cccc(C)c2C)CC1	-5.9%	-70.9%	-20.8	-10.9	2.62µM*	-4.8%
O=C(NCCCN1CCOCC1)/C(=C/c1ccco1)NC(=O)c1ccccc1	-13.6%	-0.9%	-9.7	-2.4	30.9%	5.7%
COc1cccc(-n2nnnc2SCC(=O)Nc2ccccc2OC)c1	-3.8%	3.8%	-5.8	-0.7	18.2%	9.28µM*
Oc1ccc(CNc2ccccc2)c2cccnc12	u	-6.6%	1.9	-2.3	u	37.5%
Cc1cc(N=Nc2ccc(Cl)cc2)cc(CN2CCCC2)c1O	1.3%	0.0%	-1.0	-2.3	0.233µM*	0.294µM*
Cc1cccc(-n2ncc3c(NCc4cccnc4)ncnc32)c1	-0.5%	-4.5%	76.6*	46.5*	91.1%	108.4%
Cc1cc2c(s1)c1cnn(Cc3ccccc3Cl)c(=O)c1n2C	x	x	8.8	12.2	x	x
Nc1ccccc1N=Nc1ccccc1N	5.4%	-52.6%	51.2*	44.0*	292.6%	414.6%
COc1ccc(C)cc1-n1nnnc1SCn1nnc2ccccc2c1=O	4.2%	-10.2%	-3.6	-2.2	x	12.8%
Oc1ccc(CCNc2c3ccccc3nc3ccccc23)cc1O	-17.4%	-64.2%	x	12.5	13.1µM*	3.29µM*
COc1ccc(C2C(C(=O)N3CCCCC3)CC(=O)N2c2ccc(OC)cc2)cc1 (configuration not stated)	13.8%	-3.0%	24.9	-2.3	1.65µM*	9.28µM*
Cc1ccc(NC(=O)c2cc(=O)c3ccccc3o2)cc1S(=O)(=O)N1CCCCC1	u	x	-2.0	4.2	6.57µM*	u
COc1ccc(OC)c(CCNC(=O)CC2Oc3ccc(C)cc3NC2=O)c1 (configuration not stated)	-1.9%	4.3%	-5.5	-5.4	x	10.4µM*
S=c1[nH]c2ccc(Cc3ccc4[nH]c(=S)[nH]c4c3)cc2[nH]1	6.1%	19.9%	-10.8	0.4	u	u
CCCSC1=N/C(=C\c2ccc([N+](=O)[O-])o2)C(=O)S1	u	3.3%	-6.5	0.9	-2.3%	-27.2%
Cc1ccc(NC(=S)Nc2ccc(OC(F)F)c(Cl)c2)cc1F	-13.1%	x	32.7	4.9	u	u
CCC1CCCCN1CCCNC(=O)CCCOc1cc(=O)n(C)c2ccccc12 (configuration not stated)	-0.9%	x	6.1	4.7	-22.4%	6.57µM*
Cc1c(-c2ccccn2)c(=O)[nH]n1-c1ccc(F)cc1	-20.6%	-4.1%	58.3	27.8*	i	i
SMILES	Giardia FBPA inh	NS1 function inh	Shiga toxin inh	Cycloheximide cs	Pf growth 48h	Pf growth 96h
N#Cc1c(NC(=O)CSc2ncnc3c2cnn3-c2ccccc2Cl)sc2c1CCCC2	1.6%	7.2%	-4.5	-3.2	-13.7%	4.9%
COc1ccc(N(CC(=O)N/N=C(\C)c2ccccc2)S(=O)(=O)c2ccccc2)cc1	-4.4%	3.3%	-9.5	-6.3	15.4%	-24.5%
Cc1ccc(NC(=O)Cc2ccc(Cl)cc2)cc1S(=O)(=O)N1CCCCCC1	x	x	x	x	13.1µM*	u
CCC(=O)Nc1cccc(-c2ccc(N3CCC(C)CC3)nn2)c1	4.0%	3.0%	63.8*	44.9*	40.2%	13.6%
CCOC(=O)C1CCN(C(=O)c2cc3cc4cc(OC)ccc4nc3o2)CC1	-6.1%	-16.3%	28.7	32.2*	u	63.5%
COC(=O)[C@]1(C)N[C@H](c2ccc(-c3ccc(Cl)c(Cl)c3)c(OC)c2)[C@@H]2C(=O)N(C)C(=O)[C@@H]21	x	x	x	x	5.22µM*	3.29µM*
O=C(O)COc1ccc(Oc2ccccc2)cc1	13.1%	2.8%	-7.8	-0.7	-4.9%	27.9%
O=S(=O)(c1ccccc1)N1CCN(C(=S)NCCc2ccccc2)CC1	-0.5%	-2.3%	-11.5	-2.9	u	u
Cc1c(Cl)c(S(N)(=O)=O)cc2c1=NC=NS=2(=O)O	x	0.0%	x	x	x	x
Oc1ccccc1N=Cc1c(O)ccc2oc3c(c12)CCCC3	-9.5%	-66.9%	9.6	7.8	u	u
Cc1ccnc(NC(=O)CCCc2c[nH]c3ccccc23)c1	x	5.3%	46.1*	23.2*	57.5%	51.1%
O=C(O)c1ccc2nc3c(nc2c1)-c1ccccc1C3=O	u	x	2.3	7.1	25.7%	u
Clc1ccc(-c2nnc(-c3ccccc3)c(-c3ccccc3)n2)cc1	1.4%	2.6%	11.3	2.5	u	u
O=C(COc1ccc(Cl)cc1Cl)Nc1ccc(-c2ccc(N3CCOCC3)nn2)cc1	x	x	x	x	26.0%	u
Cc1ccc(-c2cc(C(=O)NCCc3ccc(S(N)(=O)=O)cc3)c3ccccc3n2)cc1	-1.3%	-1.5%	40.6	17.4*	u	u
O=C(/C=C/c1ccccc1Cl)Nn1cnc2ccccc2c1=O	-1.4%	-1.8%	-7.4	-0.8	23.7%	2.5%
O=C(Nc1ccc2c(c1)CCC2)c1cccc(F)c1	-9.1%	-31.2%	113.4*	75.5*	174.9%	264.8%
Cc1cc(Br)ccc1SCC(=O)OCC(=O)NC1CCCC1	0.0%	x	-8.4	5.3	-2.7%	15.3%
COc1ccc(/C=C(\NC(=O)c2ccco2)C(=O)NCc2ccco2)cc1	-0.4%	3.4%	-3.2	-4.1	3.4%	31.9%
COc1cc2c(cc1OC)C(NC(=O)c1ccc(C)cc1)CC2=O (configuration not stated)	5.8%	1.5%	-6.2	-3.6	-1.4%	38.1%
O=C(NCc1ccc(F)cc1)c1cc(-c2ccncc2)nc2ccccc12	6.1%	-19.9%	-6.6	-1.2	3.7µM*	u
CC(=O)OC[C@@H]1O[C@@H](O/N=C2/C[C@@H](O)[C@@H](O)[C@@H]3[C@@H]4C(=O)N([C@@H](C)c5ccccc5)C(=O)[C@H]4CC[C@H]23)[C@H](OC(C)=O)[C@H](OC(C)=O)[C@@H]1OC(C)=O	0.0%[12.9 µM]	x	x	x	x	x
COc1ccc(-c2c(N)nnc3c2[nH]c2ccccc23)cc1OC	-6.7%	-13.2%	-16.7	-3.0	-11.8%	80.0%
COC(=O)NC(c1cccc(F)c1)[C@@]1(C(=O)OC)CCCC1=O (some centres not stated)	2.9%[12.9 µM]	x	x	x	x	x
CCOCCn1c(CN2CCN(C(c3ccccc3)c3ccccc3)CC2)nc2c1c(=O)n(C)c(=O)n2C	6.6%	-2.7%	4.7	-3.8	1.47µM*	-10.1%
COc1ccc(C)cc1NC(=O)c1ccc(OC(F)F)cc1	-10.1%	-4.7%	10.5	-1.0	19.2%	-18.8%
